Reference: PubChem BioAssay AID1159580 (chemical genetic matrix, 2015)
Several values for one entry are separate records, joined by “and”; a condition that tells them apart may be missing. Equal values may be shown once. About 2,000 (36%) of roughly 5,500 compounds were called active. Inconclusive results (about 18%) are left out. No stated cut-off is given here; in the data, active means normalized growth mostly below about 0.91 (no sharp cut-off); inconclusive means no clear call, values can overlap the other calls; inactive means mostly above about 0.92. The list shows a part of the results.

Test: chemical genetic growth profiling, strain panel (AID 1159580);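 further: tested at 20 µM; growth read once vehicle control cultures reached saturation at 30 °C; 1 = growth at the plate median or of vehicle wells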
Settings: S. cerevisiae deletion strains, growth OD

Measured: normalized growth

CCCCCC1C(=O)CCC1CC(=O)OC (stereo not given)
inactive: locus YAL013W, strain DEP1, stronger effect = lower value 0.988 | locus YAL021C, strain ccr4, stronger effect = lower value 1.04 | locus YAL026C, strain drs2, stronger effect = lower value 0.988 | locus YAL030W, strain snc1, stronger effect = lower value 0.981 | locus YBL061C, strain skt5, stronger effect = lower value 0.984 | locus YBR009C, strain hhf1, stronger effect = lower value 0.972 | locus YBR021W, strain FUR4, stronger effect = lower value 0.921 | locus YBR023C, strain chs3, stronger effect = lower value 0.977 | locus YBR171W, strain sec66, stronger effect = lower value 0.96 | locus YBR229C, strain ROT2, stronger effect = lower value 0.991 | locus YBR231C, strain swc5, stronger effect = lower value 0.978 | locus YBR279W, strain paf1, stronger effect = lower value 0.986 | locus YCL011C, strain gbp2, stronger effect = lower value 0.988 | locus YCL016C, strain dcc1, stronger effect = lower value 0.979 | locus YCL029C, strain bik1, stronger effect = lower value 0.958 | locus YCL061C, strain MRC1, stronger effect = lower value 0.984 | locus YCL069W, strain vba3, stronger effect = lower value 0.986 | locus YCR088W, strain abp1, stronger effect = lower value 0.973 | locus YDL005C, strain med2, stronger effect = lower value 0.97 | locus YDL035C, strain GPR1, stronger effect = lower value 0.974 | locus YDL040C, strain nat1, stronger effect = lower value 0.981 | locus YDL074C, strain BRE1, stronger effect = lower value 0.992 | locus YDL101C, strain DUN1, stronger effect = lower value 1.01 | locus YDL134C, strain PPH21, stronger effect = lower value 1.01 | locus YDL185W, strain tfp1, stronger effect = lower value 0.931 | locus YDL192W, strain arf1, stronger effect = lower value 0.97 | locus YDR001C, strain nth1, stronger effect = lower value 0.984 | locus YDR069C, strain doa4, stronger effect = lower value 0.999 | locus YDR101C, strain arx1, stronger effect = lower value 0.96 | locus YDR137W, strain rgp1, stronger effect = lower value 0.996 | locus YDR150W, strain NUM1, stronger effect = lower value 0.975 | locus YDR159W, strain sac3, stronger effect = lower value 0.969 | locus YDR162C, strain NBP2, stronger effect = lower value 1.03 | locus YDR195W, strain ref2 0.991 | locus YDR297W, strain sur2, stronger effect = lower value 0.978 | locus YDR318W, strain mcm21, stronger effect = lower value 0.961 | locus YDR334W, strain swr1, stronger effect = lower value 0.986 | locus YDR335W, strain msn5, stronger effect = lower value 1.01 | locus YDR388W, stronger effect = lower value 0.954 | locus YDR392W, strain spt3, stronger effect = lower value 0.975 | locus YDR502C, strain sam2, stronger effect = lower value 0.996 | locus YEL003W, strain gim4, stronger effect = lower value 0.987 | locus YEL037C, strain rad23, stronger effect = lower value 0.984 | locus YEL061C, strain CIN8 (second series), stronger effect = lower value 0.989 | locus YEL061C, strain CIN8, stronger effect = lower value 0.991 | locus YER015W, strain faa2, stronger effect = lower value 0.98 | locus YER016W, strain bim1, stronger effect = lower value 0.986 | locus YER111C, strain swi4, stronger effect = lower value 0.982 | locus YER155C, strain BEM2 (second series), stronger effect = lower value 0.95 | locus YER155C, strain BEM2, stronger effect = lower value 0.952 | locus YER167W, strain BCK2, stronger effect = lower value 0.97 | locus YFR010W, strain ubp6, stronger effect = lower value 0.987 | locus YGL078C, strain dbp3, stronger effect = lower value 0.966 | locus YGL086W, strain mad1, stronger effect = lower value 1.01 | locus YGL167C, strain pmr1, stronger effect = lower value 0.96 | locus YGL173C, strain kem1, stronger effect = lower value 0.967 | locus YGL227W, strain vid30, stronger effect = lower value 0.963 | locus YGL240W, strain doc1, stronger effect = lower value 0.994 | locus YGL248W, strain PDE1, stronger effect = lower value 1.04 | locus YGL253W, strain hxk2, stronger effect = lower value 0.981 | locus YGR078C, strain PAC10, stronger effect = lower value 1.04 | locus YGR135W, strain pre9, stronger effect = lower value 0.963 | locus YGR229C, strain SMI1, stronger effect = lower value 1.02 | locus YGR252W, strain gcn5, stronger effect = lower value 1.1 | locus YHR013C, strain ard1, stronger effect = lower value 1 | locus YHR027C, strain rpn1, stronger effect = lower value 0.992 | locus YHR030C, strain SLT2, stronger effect = lower value 0.979 and 0.975 | locus YHR079C, strain IRE1 (second series), stronger effect = lower value 0.957 | locus YHR079C, strain IRE1, stronger effect = lower value 0.975 | locus YHR094C, strain hxt1, stronger effect = lower value 0.986 | locus YHR129C, strain ARP1, stronger effect = lower value 0.993 | locus YHR142W, strain chs7, stronger effect = lower value 0.987 | locus YHR200W, strain rpn10, stronger effect = lower value 0.981 | locus YIL066C, strain RNR3, stronger effect = lower value 1 | locus YIL073C, strain SPO22, stronger effect = lower value 0.952 | locus YIL125W, strain kgd1, stronger effect = lower value 0.961 | locus YIR030C, strain dcg1, stronger effect = lower value 0.948 | locus YJL092W, strain hpr5, stronger effect = lower value 0.975 | locus YJL095W, strain BCK1 (second series), stronger effect = lower value 0.983 | locus YJL095W, strain BCK1, stronger effect = lower value 1.06 and 0.982 | locus YJL115W, strain asf1, stronger effect = lower value 0.966 | locus YJL129C, strain trk1, stronger effect = lower value 1 | locus YJL134W, strain LCB3, stronger effect = lower value 0.967 | locus YJL154C, strain vps35, stronger effect = lower value 0.976 | locus YJL164C, strain tpk1, stronger effect = lower value 0.992 | locus YJL166W, strain qcr8, stronger effect = lower value 0.978 | locus YJL168C, strain set2, stronger effect = lower value 0.951 | locus YJL187C, strain SWE1 (second series), stronger effect = lower value 1.03 | locus YJL187C, strain SWE1, stronger effect = lower value 0.977
active: locus YER110C, stronger effect = lower value 0.898
